PubChem BioAssay (NCATS)
Inconclusive results are not listed. A call without a number means that no potency is given here. A number with no mark means an inactive call. Calls of active or inactive are those of the source. Calls come from the whole dose curve; as a rule, active = well fitted inhibition curve with a large enough effect; inconclusive = small, poorly fitted or top-dose-only effect; inactive = no such curve, though single readings can be large or run the other way.

Experiment: qHTS assay for measurement of the activity of small molecule inhibitors on Zika virus induced Caspase-3 activity in human iPSC derived neural progenitor cells (hNPCs) (AID 1224857); note: nearly all actives have a fitted effect of over 65% in size
Conditions: hNPCs ZIKV-induced caspase-3/7, Caspase-Glo luminescence, 6 h; series mostly up to 45.7 µM; activity change, negative = inhibition: at the top concentration
Excerpt: National Center for Advancing Translational Sciences [NCATS]
Johns Hopkins University School of Medicine
Increase in the Caspase-3 activity indicates an activation of apoptosis cell death pathway caused by Zika virus infection in certain types of neuronal cells including human neural progenitor cells (hNPCs), astrocytes, and astrocytoma cell line (SNB-19). This cell-based caspase-3 activity assay measures the increased caspase-3 activity in the human iPSC derived neural progenitor cells (hNPCs) after a 6-hour Zika virus infection with a luminescence readout. A decrease in the luminescence signal in this assay by small molecule treatment indicates an inhibitory effect of that small molecule on the Zika virus induced caspase-3 activity that may correlate with its effect on reduction of Zika virus caused cell death.
The medium for hNPCs consists of DMEM/F12, N2 supplement (ThermoFisher, Cat.# 17502048), NEAA (ThermoFisher, Cat. # 11140050), 2 ug/ml heparin, 2 uM cyclopamine, and B27 (ThermoFisher, Cat. # 17504044). A Caspase-Glo 3/7 assay kit (catalog number G8092; Promega, Madison, WI) was used to detect caspase-3 activity induced by Zika virus infection in human cells. The reagent mixture was reconstituted as described in the protocol from the manufacturer. Polystyrene tissue culture treated and PDL coated white plates were obtained from Greiner Bio-One (Monroe, NC). Cells were seeded in 384- or 1536-well assay plates and cultured at 37 C with 5% CO2 for 16 to 20 hours. The typical cell seeding density in the 1536-well plate assay is 350 cells/well in 3 ul medium for hNPCs in tissue culture treated plates. Compounds were added to cells and incubated for one hour before addition of ZIKV solution to cells (2 FFU/cell). After incubation at 37 C with 5% CO2 for 6 hours, the reagent mixture of Caspase-Glo 3/7 assay kit was added to each well, followed by incubation at room temperature for 30 minutes. The luminescence intensity of the assay plates was measured using a ViewLux plate reader (PerkinElmer). Data were normalized by using the cell-containing wells without ZIKV as a negative control (0% induction of caspase 3/7 activity) and wells containing ZIKV infected cells (Caspase-3 activity induced) as a positive control (100% induction of caspase 3 activity). The percentage inhibitions of the increased Caspase-3 activity by small molecule inhibitors were then calculated.
In the case of `CC(=O)Nc1cc([As](=O)(O)O)ccc1O`, the “activity change, negative = inhibition” value is reported as -2%. For `Cc1cccc(C)c1NC1=NCCCS1`, the Potency was “inactive”. In the case of `C=C1CC[C@@]2(O)[C@H]3Cc4ccc(O)c5c4[C@@]2(CCN3CC2CC2)[C@H]1O5`, the “activity change, negative = inhibition” value is reported as -1.6%. In the case of `C=CCN1CC[C@]23c4c5ccc(O)c4O[C@H]2C(=O)CC[C@@]3(O)[C@H]1C5`, the “activity change, negative = inhibition” value is reported as 0.692%. In the case of `Nc1ccncc1`, the Potency is reported as “inactive”. For `CC(C)NCC(O)c1ccccc1Cl` (stereo not given), the “activity change, negative = inhibition” value was -0.848%. In the case of `C[C@@H]1O[C@@H](O[C@H]2C[C@@H](O)[C@]3(CO)[C@H]4[C@H](O)C[C@]5(C)[C@@H](C6=CC(=O)OC6)CC[C@]5(O)[C@@H]4CC[C@]3(O)C2)[C@H](O)[C@H](O)[C@H]1O`, the Potency is reported as “inactive”. For `CCC1(C2=NCCN2)Cc2ccccc2O1` (stereo not given), the Potency was “inactive”. For `CCN(CC)CCOC(=O)C(O)(c1ccccc1)c1ccccc1`, the “activity change, negative = inhibition” value was -4.55%. In the case of `Cc1cccc(C)c1NC(=O)CN1CCCC1=O`, the Potency is reported as “inactive”. For `CC(CCc1ccccc1)NC(C)C(O)c1ccc(O)cc1` (stereo not given), the Potency was “inactive”. With `NCC(CC(=O)O)c1ccc(Cl)cc1` (stereo not given) the Potency was “inactive”. For `c1ccc(C2CC2)c(OCC2=NCCN2)c1`, the Potency was “inactive”. With `COc1ccc(Cc2nccc3cc(OC)c(OC)cc23)cc1OC` the Potency was “inactive”. With `O=c1[nH]c2ccccc2n1C1CCN(CCCC(c2ccc(F)cc2)c2ccc(F)cc2)CC1` the Potency was “inactive”. With `C[C@@H]1[C@@H](CC(C[C@H]2O[C@@H]3O[C@]4(C)CC[C@@H]5[C@H](C)CC[C@@H]([C@H]2C)[C@@]35OO4)C[S+](=O)([O-])c2ccc(COC(=O)N(C)C)cc2)O[C@@H]2O[C@]3(C)CC[C@H]4[C@H](C)CC[C@@H]1[C@@]24OO3` (stereo not given in full) the “activity change, negative = inhibition” value was 11.2%. With `CC[N+](CC)(CC)CC` the Potency was “inactive”. With `CCCC(C)(COC(N)=O)COC(=O)NC(C)C` (stereo not given) the Potency was “inactive”. For `C#CCN(C)[C@H](C)Cc1ccccc1`, the Potency was “inactive”. In the case of `N[C@@H](Cc1ccc(Oc2cc(I)c(O)c(I)c2)c(I)c1)C(=O)O`, the “activity change, negative = inhibition” value is reported as -3.81%. In the case of `O=C(NC(O)C(Cl)(Cl)Cl)NC(O)C(Cl)(Cl)Cl` (stereo not given), the “activity change, negative = inhibition” value is reported as -0.528%. In the case of `NN=C(N)N`, the Potency is reported as “inactive”. In the case of `Cc1ncc(CNC(=O)N(CCCl)N=O)c(N)n1`, the Potency is reported as “inactive”. With `CC(C)=CC1C(C(=O)OCc2cccc(Oc3ccccc3)c2)C1(C)C` (stereo not given) the “activity change, negative = inhibition” value was -2.78%. For `Oc1cc(Cl)ccc1Oc1ccc(Cl)cc1Cl`, the Potency was “inactive”. In the case of `CC(C)CC(N(C)C)C1(c2ccc(Cl)cc2)CCC1` (stereo not given), the Potency is reported as “inactive”. For `CC[N+]1(C)CCCC(OC(=O)C(O)(c2ccccc2)c2ccccc2)C1` (stereo not given), the “activity change, negative = inhibition” value was 2.28%. In the case of `CC1NCCOC1c1ccccc1` (stereo not given), the “activity change, negative = inhibition” value is reported as 8.48%. For `CN1C[C@H](CNC(=O)OCc2ccccc2)C[C@@H]2c3cccc4c3c(cn4C)C[C@H]21`, the Potency was “inactive”. With `C[C@]12C/C(=C/O)C(=O)C[C@@H]1CC[C@@H]1[C@@H]2CC[C@@]2(C)[C@H]1CC[C@]2(C)O` the “activity change, negative = inhibition” value was -9.89%. For `CN(C)[C@@H]1C(=O)C(C(N)=O)=C(O)[C@@]2(O)C(=O)C3=C(O)c4c(O)cccc4[C@@](C)(O)[C@H]3C[C@@H]12`, the Potency was “inactive”. With `NCC(O)c1ccc(O)cc1` (stereo not given) the Potency was “inactive”. With `COc1ccc(C(CN(C)C)C2(O)CCCCC2)cc1` (stereo not given) the Potency was “inactive”. With `Clc1cccc(N2CCNCC2)c1` the “activity change, negative = inhibition” value was 2.41%. With `CC(C)=CCOc1c2occc2cc2ccc(=O)oc12` the Potency was “inactive”. In the case of `CCOC(=O)C1(c2ccccc2)CCN(CCC(C#N)(c2ccccc2)c2ccccc2)CC1`, the “activity change, negative = inhibition” value is reported as -1.02%. With `CN1CCN(C(=O)O[C@H]2c3nccnc3C(=O)N2c2ccc(Cl)cn2)CC1` the Potency was “inactive”. With `Clc1ccc(COC(Cn2ccnc2)c2ccc(Cl)cc2Cl)cc1` (stereo not given) the Potency was “inactive”. For `CN(C)CCc1ccc(O)cc1`, the Potency was “inactive”. With `Oc1ccccc1-c1ccccc1` the “activity change, negative = inhibition” value was 18.2%.
